Compound activity as filed in PubChem.
Hits are enriched below; roughly 11% of the tested compounds scored in any of these assays.
L3MBTL1 inh – inhibitors of human L3MBTL1; Q9Y468; AlphaScreen L3MBTL1–H3K9me1 peptide binding; Potency, µM (top dose mostly 57.1 µM), for the others: at the highest dose activity, negative = inhibition, actives largely listed as inhibitors; 230,000 tested, 0.66% active; AID 485360; note: % is set by controls: 0 for no effect and ±100 for the full control effect; nearly all actives have a fitted effect of over 60% in size
Target sequence (Q9Y468 whole entry, looked up): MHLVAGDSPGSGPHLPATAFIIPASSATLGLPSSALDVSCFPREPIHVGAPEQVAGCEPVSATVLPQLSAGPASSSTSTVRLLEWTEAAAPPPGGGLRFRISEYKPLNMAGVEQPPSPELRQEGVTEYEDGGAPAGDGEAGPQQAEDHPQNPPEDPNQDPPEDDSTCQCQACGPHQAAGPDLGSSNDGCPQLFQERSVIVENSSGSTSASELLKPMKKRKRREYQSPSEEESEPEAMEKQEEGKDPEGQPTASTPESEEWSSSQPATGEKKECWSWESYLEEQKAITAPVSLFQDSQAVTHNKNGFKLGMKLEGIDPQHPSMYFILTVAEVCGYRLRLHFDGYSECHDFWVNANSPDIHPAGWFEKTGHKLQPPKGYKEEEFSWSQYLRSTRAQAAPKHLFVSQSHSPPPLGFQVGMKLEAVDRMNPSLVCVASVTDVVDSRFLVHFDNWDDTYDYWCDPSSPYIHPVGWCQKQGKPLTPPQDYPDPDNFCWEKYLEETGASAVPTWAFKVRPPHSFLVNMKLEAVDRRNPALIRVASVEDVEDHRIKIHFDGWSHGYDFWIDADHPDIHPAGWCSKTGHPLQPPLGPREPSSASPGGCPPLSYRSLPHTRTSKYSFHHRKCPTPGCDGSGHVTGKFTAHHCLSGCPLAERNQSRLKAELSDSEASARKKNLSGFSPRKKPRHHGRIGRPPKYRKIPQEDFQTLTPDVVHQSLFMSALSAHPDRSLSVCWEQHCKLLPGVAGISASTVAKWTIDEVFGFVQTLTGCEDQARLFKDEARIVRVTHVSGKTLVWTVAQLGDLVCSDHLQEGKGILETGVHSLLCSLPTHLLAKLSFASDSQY
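First, the protein-peptide complex forms for 30 min at room temperature (L3MBTL1 50 nM, biotinylated H3K9me1 peptide 75 nM). Next, compounds are pin-transferred and incubated 30 min. Finally, AlphaScreen beads are added and read after 30 min.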
BAZ2B inh – inhibitors of human BAZ2B bromodomain | Q9UIF8 | Potency, µM (top dose mostly 114 µM), for the others: at the top dose activity change, negative = inhibition, most hits filed as inhibitors | 360,000 tested, 4.4% active | AID 504333 | AlphaScreen BAZ2B-H3K14Ac peptide displacement; note: % is set by controls: 0 for no effect and ±100 for the full control effect; nearly all actives have a fitted effect of over 60% in size
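In this displacement format the biotinylated H3(5-23) peptide acetylated at Lys14 serves as ligand at 50 nM, with BAZ2B at 50 nM in PBS pH 7.4 containing 0.01% Tween-20. Donor and acceptor beads are 10 ug/mL final.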
G9a inh – G9a (human) methyltransferase inhibition; AID 504332; Q96KQ7; G9a H3K9 monomethylation, AlphaScreen, 2 h; 350,000 tested, 8.8% active; Potency, µM (series often up to 102 µM), for inactives: top-dose activity, negative = inhibition, hits mostly inhibitors; note: % is set by controls: 0 for no effect and ±100 for the full control effect; nearly all actives have a fitted effect of over 75% in size
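Chemiluminescent proximity detection of H3K9 monomethylation, read after 10 min bead incubation in the dark. Reaction: 20 nM G9a, 500 nM biotin-H3K9 peptide, 20 uM SAM cofactor, 2 h, room temperature, following 15 min enzyme-compound preincubation.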
JMJD2A Tudor – inhibitors of human JMJD2A Tudor domain. O75164. AlphaScreen JMJD2A-Tudor / H3K4me3 peptide binding. Potency, µM (titrated, usually from 114 µM), inactives show at the highest dose activity change, negative = inhibition, hits mostly inhibitors. 390,000 tested, 4.4% active. AID 504339; note: % is set by controls: 0 for no effect and ±100 for the full control effect; nearly all actives have a fitted effect of over 50% in size
HP1b binding inh – inhibitors of HP1-beta chromodomain binding to methylated histone tails; AlphaScreen HP1-beta / biotin-H3K9me3 peptide binding; 390,000 tested, 0.56% active; Potency, µM (doses to about 114 µM), inactives show at the top dose activity change, negative = inhibition, most hits filed as inhibitors; P83916; note: nearly all actives have a fitted effect of over 70% in size
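AlphaScreen: HP1-beta (50 nM) preformed 30 min with biotin-H3(1-18)K9me3 peptide (50 nM) in PBS pH 7.4, 0.01% Tween-20. Compound added for 30 min at RT, then streptavidin donor/nickel chelate acceptor beads (10 ug/mL) for 30 min.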
Starred values were filed as active, the others as inactive; ? = inconclusive; . = not tested or not shown; [ ] = dose if it differs, or a comment. Calls come from the whole dose curve; as a rule, active = well fitted inhibition curve with a large enough effect; inconclusive = small, poorly fitted or top-dose-only effect; inactive = no such curve, though single readings can be large or run the other way. Potency is the fitted concentration of half-maximal effect.

SMILES	L3MBTL1 inh	BAZ2B inh	G9a inh	JMJD2A Tudor	HP1b binding inh
COc1cc2c(cc1OC)C(C)N(C(=O)Cn1ncc3c1-c1ccccc1OC3)CC2 (stereo unspecified)	3.3%	-1.3%	79.4µM*	-23.2%	30.8%
COc1ccc(NC(=O)CN2C(=O)COc3ccc(S(=O)(=O)Nc4ccccc4)cc32)cc1	.	-21.8%	-9.0%[59 µM]	-16.9%	23.6%
O=c1c2cnn(-c3ccc(Cl)cc3)c2ncn1Cc1ccc(Cl)cc1Cl	.	-0.9%	7.7%[59 µM]	-1.7%	20.4%
Cc1ccnc(Nc2nc(-c3c(C)nc4sccn34)cs2)c1	.	44.7µM*	?	?	-33.6%
CC(=O)/C(=N/Nc1cccc(C)c1)N1CCOCC1	.	?	0.631µM*	89.1µM*	5.9%
CCOc1ccc(S(=O)(=O)N(C)c2ccc(OCC(=O)Nc3nc(-c4cc(OC)ccc4OC)cs3)cc2)cc1	-13.6%	5.0%	50.1µM*	-13.7%	6.0%
COc1cc(CN2CCN(c3cccc(C)c3C)CC2)cc(Br)c1O	-2.7%	?	?	2µM*	?
c1cncc(Nc2nc(-c3cccnc3)cs2)c1	-3.8%	4.1%	?	-26.6%	13.7%
COc1ccc(NC(=O)CSc2nc(-c3cccc(C)c3)[nH]c2-c2ccccc2)cc1OC	.	22.4µM*	?	?	-13.6%
COc1cc(NC(=O)CC(C)S(=O)(=O)c2ccc3c(c2)CCN3C(C)=O)cc(OC)c1OC (stereo unspecified)	.	-10.4%	11.2µM*	-7.6%	29.8%
COc1ccc2c(Sc3ccc(Cl)cc3)c(C(=O)N3CCCCC3)[nH]c2c1	.	-30.0%	?	?	11.3%
Cc1ccc(-n2c(O)c(C=Nc3ccccc3-c3n[nH]c(=S)[nH]c3=O)c3ccccc3c2=O)c(C)c1	-10.5%	39.8µM*	?	44.7µM*	?
COc1cccc(NC(=S)N(CCCN2CCCC2)Cc2cccn2Cc2ccc(Cl)cc2)c1	.	-37.7%	39.8µM*	44.7µM*	?
O=C(NCC(c1cccnc1)N1CCOCC1)c1cccs1 (stereo unspecified)	-3.5%	-10.0%	44.7µM*	9.4%[57.1 µM]	37.6%
CCOc1ccccc1NC(=O)c1cc2c(=O)n(Cc3cccnc3)ccc2nc1C	.	-16.3%	6.2%[59 µM]	-23.7%	-14.7%
NC(=O)c1ncn([C@@H]2O[C@H](CNCc3cccc(OC4CCCC4)c3)[C@@H](O)[C@H]2O)n1	.	.	.	-7.2%	56.0%
C=CCOC(=O)Nc1ccc(Cl)cc1NC(=O)OCC=C	.	1.1%	-25.2%[12.7 µM]	5.0%	44.0%
CCOC(=O)c1c(C)[nH]c(C(=O)N2CCN(c3ccc(OC)cc3)CC2)c1C	-23.3%	39.8µM*	44.7µM*	?	-22.2%
COC(=O)c1ccc(CSc2nc3ccccc3s2)o1	28.2%	69.1%	3.0%[59 µM]	47.2%	81.2%
Cc1ccc(C)c(S(=O)(=O)c2nnn3c2nc(Nc2ccc(F)c(Cl)c2)c2sccc23)c1	.	-8.7%	-0.2%[59 µM]	-15.8%	44.3%
COc1ccc(N2CCN(C(=O)c3oc4ccccc4c3C)CC2)cc1	-8.0%	.	35.5µM*	39.8µM*	?
COc1ccccc1CNc1nc2c(S(=O)(=O)c3ccccc3)nnn2c2ccc(Cl)cc12	.	6.1%	5.4%[59 µM]	-0.4%	25.5%
COc1ccc(NC(=O)CSc2nc3nc(C)cc(C)n3n2)cc1	.	-12.0%	12.7%	1.4%	-4.3%
CC1(C)CCC(C)(C)c2cc(C(=O)Nc3ccc(C(=O)O)cc3)ccc21	.	.	25.2%[59 µM]	.	.
CC(C)(C)c1ccc(-c2nnc3sc(-c4ccccn4)nn23)cc1	-3.1%	?	31.6µM*	-26.1%	-5.8%
SMILES	L3MBTL1 inh	BAZ2B inh	G9a inh	JMJD2A Tudor	HP1b binding inh
COc1ccccc1NC(=O)c1sc2nc(-c3ccco3)ccc2c1N	.	-5.6%	2.51µM*	20.5%[57.1 µM]	53.9%
COc1ccc(CCNC(=O)CC2Oc3ccc(Cl)cc3NC2=O)cc1OC (stereo unspecified)	.	-23.4%	79.4µM*	-19.7%	33.6%
CCc1ccc(-n2nc(CO)c(C(=O)NC(C)c3ccc(Cl)cc3)n2)cc1 (stereo unspecified)	.	4.3%	8.1%[59 µM]	-0.9%	62.2%
C#CCOCCOCCOCCNc1nc(N2CCN(C(=O)[C@H](CCC(=O)O)n3cc([C@@H](N)[C@H](C)CC)nn3)CC2)nc(N2CCN(C(=O)[C@H](CCC(=O)O)n3cc([C@@H](N)CC(N)=O)nn3)CC2)n1	-17.7%	.	.	56.2µM*	19.7%
CC(=O)Nc1ccc(S(=O)(=O)N2CCN(S(=O)(=O)c3c(F)cccc3F)CC2)cc1	.	.	.	-12.2%	.
Cc1ccc(NC(=O)Cn2ccn(-c3ccccc3)c(=O)c2=O)cc1	.	-1.0%	-2.2%[59 µM]	-4.9%	47.2%
CCn1c(=O)c(C(=O)CN2CCCc3ccccc32)c(N)n(Cc2ccccc2)c1=O	-11.9%	?	-12.5%[59 µM]	35.5µM*	?
Cc1cc(NC2CCCCC2)nc(-c2ccccc2O)n1	16.3%	56.2µM*	17.8µM*	7.94µM*	?
COc1ccc(C)cc1S(=O)(=O)n1c([N+](=O)[O-])cnc1C	-3.2%	-37.8%	?	-13.7%	31.2%
Cc1cccc(CNC(=O)c2cccc(NC(=O)N3CCSc4ncccc43)c2)c1	.	-20.4%	0.3%[59 µM]	2.8%	43.6%
CCOC(=O)C1CCN(Cc2cc(C(C)C)c(O)c(C(C)C)c2)CC1	2.4%	-21.6%	-37.3%	-13.0%	19.7%
Cc1ccc(-c2csc(N3CCN(c4cc5c(cc4Cl)nc(-c4ccncc4)n5CCN4CCCCC4)CC3)n2)cc1	-10.5%	?	22.4µM*	?	-4.9%
Cc1cc(C)cc(NC(=S)NCC2CCN(C(C)c3ccccc3)C2)c1 (stereo unspecified)	.	-16.5%	-44.9%	-19.6%	19.6%
CCOC(=O)c1c(NC(=O)CSc2nc3ccccc3[nH]2)sc2c1CC(C)(C)NC2(C)C	-6.9%	-6.4%	39.8µM*	-33.1%	-3.5%
O=C(NC(=S)Nc1cccc([N+](=O)[O-])c1)c1ccco1	10.3%	6.0%	-10.6%[59 µM]	0.7%	30.1%
Cc1cc(C2=NNC(=NCCc3ccccc3)SC2)c(C)n1CC1CCCO1 (stereo unspecified)	.	-36.8%	35.5µM*	50.1µM*	?
Brc1csc(CN2CCc3nc(Nc4ccccc4)ncc3C2)c1	.	?	-9.6%[12.7 µM]	-20.2%	46.1%
Cc1cc(NC(=O)C(C)C)ncc1NC(=O)c1ccccn1	10.5%	50.1µM*	17.8µM*	-15.1%	-7.5%
O=C(O)Cn1c(SCc2ccccc2)nc2ccccc21	.	-5.2%	-36.1%	-9.4%	35.8%
CC(=O)c1ccc(NC(=O)CSc2nc(C3CCCC3)nc3c2c(=O)n(C)c(=O)n3C)cc1	.	3.8%	-2.8%[59 µM]	2.3%	21.8%[57 µM]
CCC(C)(C)n1nnnc1C(c1cc2cc(C)cc(C)c2[nH]c1=O)N1CCN(Cc2ccc3c(c2)OCO3)CC1 (stereo unspecified)	.	-21.2%	-3.9%[12.7 µM]	-14.6%	31.4%
Cc1ccc(SCCN2CCN(C)CCC2=O)cc1	.	5.5%	-4.9%[59 µM]	-5.5%	39.2%
CCC(C)NC(=S)Nc1ccc2nc(N3CCN(CC)CC3)cc(C)c2c1 (stereo unspecified)	.	-25.0%	?	-28.1%	12.5%
